Measurements: PubChem BioAssay (Tox21)
Where “and” joins values, the source holds several entries; their conditions need not be identical. Equal entries are not always repeated. Inconclusive results are not listed. Entries that show only a call come without a potency. The source holds several records for some structures; these can differ, active in one and inactive in another. Calls of active or inactive are those of the source. Calls follow the shape of the dose curve; as a rule, active = well fitted curve in the direction sought with a large enough effect in the repeat runs; inconclusive = weak or mixed curves; inactive = no such curve, though single readings can be large; an effect the other way counts as inactive or inconclusive.

molecular target: Cytochrome P450 2C19 (Homo sapiens) (UniProt P33261); assay: Cytochrome P450 Family 2 Subfamily C Member 19 (CYP2C19) small molecule antagonists: luciferase reporter qHTS assay (AID 1671197); details: P450-Glo CYP2C19 enzyme, luciferin luminescence, 1 h; series mostly up to 115 µM; also: nearly all actives have a fitted effect of over 65% in size
Outline: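 Inhibition of CYP2C19 was scored from loss of luminescence in a P450-Glo proluciferin substrate assay, NADPH-started and run 1 h at 37C, with ketoconazole as positive control.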
Potency is read from the fitted curve at half-maximal effect.

Sequence of Cytochrome P450 2C19 (Homo sapiens) (P33261 whole entry, looked up): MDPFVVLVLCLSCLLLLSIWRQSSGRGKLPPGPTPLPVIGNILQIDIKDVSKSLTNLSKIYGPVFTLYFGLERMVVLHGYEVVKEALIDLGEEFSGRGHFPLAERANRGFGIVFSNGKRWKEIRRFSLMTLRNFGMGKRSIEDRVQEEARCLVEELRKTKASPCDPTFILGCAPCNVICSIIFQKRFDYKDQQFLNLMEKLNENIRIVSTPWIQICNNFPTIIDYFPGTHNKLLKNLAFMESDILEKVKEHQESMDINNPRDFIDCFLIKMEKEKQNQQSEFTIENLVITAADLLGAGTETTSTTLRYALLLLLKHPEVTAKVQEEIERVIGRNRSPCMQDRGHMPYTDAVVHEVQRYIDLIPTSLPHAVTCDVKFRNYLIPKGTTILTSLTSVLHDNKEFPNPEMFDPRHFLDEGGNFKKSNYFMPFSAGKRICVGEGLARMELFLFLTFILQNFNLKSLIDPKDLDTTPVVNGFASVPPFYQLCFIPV

Row | Structure (SMILES) | Potency
1 | CN1C(=O)c2ccc([N+](=O)[O-])cc2C1=O | 70.9 µM (active)
2 | CC(C)(C)c1ccccc1 | inactive
3 | O=C(O)c1cc(Cl)cc(Cl)c1 | inactive
4 | CC(N)=O | inactive
5 | CCCOC(=O)c1cc(O)c(O)c(O)c1 | 79.3 µM (active) and 56.4 µM (active)
6 | CC(=O)OCC1=C(C(=O)O)N2C(=O)[C@@H](NC(=O)Cc3cccs3)[C@H]2SC1 | inactive
7 | CC(=O)C1=C(C)[C@@H]2C[C@@]3(C1)[C@H](C)CC[C@H]3C2(C)C | 93.5 µM (active) and 39.9 µM (active)
8 | CC(C)(C)NCC(O)c1cc(O)cc(O)c1 (centres undefined) | inactive
9 | Oc1c(Cl)cc(Cl)cc1Sc1cc(Cl)cc(Cl)c1O | 71.2 µM (active) and 79.6 µM (active) and inactive
10 | Nc1cc(Cl)c(-c2cc(Cl)c(N)cc2Cl)cc1Cl | 10 µM (active) and 7.1 µM (active)
11 | O=c1n(CC2CO2)c(=O)n(CC2CO2)c(=O)n1CC1CO1 (centres undefined) | inactive
12 | CCC(CO)(CO)COCC(CC)(CO)CO | inactive
13 | O=C(Cl)c1cccc(C(=O)Cl)c1 | 79.6 µM (active) and inactive
14 | CCc1cc(C(C)(C)C)c(O)c(C(C)(C)C)c1 | 71.7 µM (active) and inactive
15 | C[N+]1([O-])CCOCC1 | 39.8 µM (active)

molecular target: Cytochrome P450 2C9 (Homo sapiens) (UniProt P11712); assay: Cytochrome P450 Family 2 Subfamily C Member 9 (CYP2C9) small molecule antagonists: luciferase reporter qHTS assay (AID 1671198); details: P450-Glo CYP2C9 enzyme assay, luciferin luminescence; series mostly up to 115 µM; also: nearly all actives have a fitted effect of over 50% in size
Outline: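 P450-Glo proluciferin substrate with CYP2C9 enzyme; 10 min RT preincubation, then NADPH regeneration 1 h at 37C; luciferin detection reagent 20 min RT, luminescence in relative luminescence units.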

Sequence of Cytochrome P450 2C9 (Homo sapiens) (P11712 whole entry, looked up): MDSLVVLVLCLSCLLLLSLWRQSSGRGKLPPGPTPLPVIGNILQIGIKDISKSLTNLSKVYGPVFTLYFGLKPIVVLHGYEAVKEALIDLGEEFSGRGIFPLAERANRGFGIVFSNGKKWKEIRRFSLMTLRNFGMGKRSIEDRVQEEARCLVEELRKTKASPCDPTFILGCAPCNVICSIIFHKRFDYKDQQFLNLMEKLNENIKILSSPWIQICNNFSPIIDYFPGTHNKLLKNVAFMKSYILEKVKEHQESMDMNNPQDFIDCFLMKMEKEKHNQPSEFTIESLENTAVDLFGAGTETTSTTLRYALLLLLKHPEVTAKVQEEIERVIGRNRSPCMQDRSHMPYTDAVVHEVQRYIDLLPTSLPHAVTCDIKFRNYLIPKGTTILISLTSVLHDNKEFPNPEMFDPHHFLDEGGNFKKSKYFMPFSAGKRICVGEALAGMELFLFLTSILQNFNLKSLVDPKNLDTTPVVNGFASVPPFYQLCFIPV

Row | Structure (SMILES) | Potency
16 | COc1cc(C(=S)N2CCOCC2)ccc1O | inactive
17 | CCCCC(CC)COC(=O)CC(C(=O)OCC(CC)CCCC)S(=O)(=O)O (centres undefined) | 15.3 µM (active) and 12.6 µM (active)
18 | CC(C(O)c1ccc(O)cc1)N1CCC(Cc2ccccc2)CC1 (centres undefined) | inactive
19 | CCn1cc(C(=O)O)c(=O)c2cc(F)c(N3CCNC(C)C3)c(F)c21 (centres undefined) | inactive
20 | O=Cc1ccc(Cl)cc1 | inactive
21 | CCN(CC)C(=S)SSC(=S)N(CC)CC | 6.33 µM (active) and 4.21 µM (active) and 4.36 µM (active)
22 | CC[C@H]1CN2CCc3cc(OC)c(OC)cc3[C@@H]2C[C@@H]1C[C@H]1NCCc2cc(OC)c(OC)cc21 | inactive
23 | CC1=C(C=O)C(C)(C)CC=C1 | inactive
24 | CCOc1ccc2c(c1)C(C)=CC(C)(C)N2 | 7.93 µM (active) and 5.64 µM (active)
25 | c1ccc2c(c1)-c1cccc3c1c-2cc1ccccc13 | inactive
26 | CNC1(C)C2CCC(C2)C1(C)C (centres undefined) | inactive
27 | CCCCC/C=C/CC1CC(=O)OC1=O (centres undefined) | inactive

molecular target: Cytochrome P450 1A2 (Homo sapiens) (UniProt P05177); assay: Cytochrome P450 Family 1 Subfamily A Member 2 (CYP1A2) small molecule antagonists: luciferase reporter qHTS assay (AID 1671199); details: P450-Glo CYP1A2 enzyme, luciferin luminescence, 1 h; series mostly up to 53 µM; also: nearly all actives have a fitted effect of over 50% in size
Outline: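 Luminescence readout (relative luminescence units) after luciferin detection reagent, 20 min RT. Preceded by 1 h room-temperature CYP1A2 reaction with NADPH regeneration solution following 10 min compound preincubation with enzyme and proluciferin substrate. Furafylline positive control.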

Sequence of Cytochrome P450 1A2 (Homo sapiens) (P05177 whole entry, looked up): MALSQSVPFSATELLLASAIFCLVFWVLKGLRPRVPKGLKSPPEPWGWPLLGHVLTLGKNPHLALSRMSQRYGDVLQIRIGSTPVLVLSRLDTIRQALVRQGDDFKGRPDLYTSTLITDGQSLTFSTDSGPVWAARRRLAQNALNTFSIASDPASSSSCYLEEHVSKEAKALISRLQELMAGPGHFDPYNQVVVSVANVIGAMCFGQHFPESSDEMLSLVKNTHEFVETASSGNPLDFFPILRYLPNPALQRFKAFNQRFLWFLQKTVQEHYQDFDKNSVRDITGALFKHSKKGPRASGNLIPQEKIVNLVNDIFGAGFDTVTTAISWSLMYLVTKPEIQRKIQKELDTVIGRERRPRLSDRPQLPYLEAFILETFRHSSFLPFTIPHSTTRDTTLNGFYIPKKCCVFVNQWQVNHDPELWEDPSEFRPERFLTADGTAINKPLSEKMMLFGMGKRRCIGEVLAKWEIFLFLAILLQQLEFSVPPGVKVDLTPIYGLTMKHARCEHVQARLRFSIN

Row | Structure (SMILES) | Potency
28 | CCn1cc(C(=O)O)c(=O)c2cc(F)c(N3CCNC(C)C3)c(F)c21 (centres undefined) | inactive
29 | CCCOC(=O)c1cc(O)c(O)c(O)c1 | 39.7 µM (active) and 39.9 µM (active)
30 | CC(=O)OCC1=C(C(=O)O)N2C(=O)[C@@H](NC(=O)Cc3cccs3)[C@H]2SC1 | inactive
31 | CCN(CC)C(=S)SSC(=S)N(CC)CC | 31.7 µM (active) and 21.3 µM (active) and 6.45 µM (active)
32 | CC[C@H]1CN2CCc3cc(OC)c(OC)cc3[C@@H]2C[C@@H]1C[C@H]1NCCc2cc(OC)c(OC)cc21 | inactive
33 | CCOc1ccc2c(c1)C(C)=CC(C)(C)N2 | 39.7 µM (active) and 31.7 µM (active)
34 | CN(C)c1ccc(C(=C2C=CC(=[N+](C)C)C=C2)c2ccccc2)cc1 | 15.9 µM (active) and 13.8 µM (active)
35 | Nc1cc(Cl)c(-c2cc(Cl)c(N)cc2Cl)cc1Cl | 11.2 µM (active) and 12.6 µM (active)
36 | CNC1(C)C2CCC(C2)C1(C)C (centres undefined) | inactive
37 | CCC(CO)(CO)COCC(CC)(CO)CO | inactive
38 | CCCCC/C=C/CC1CC(=O)OC1=O (centres undefined) | 28.3 µM (active)
39 | CCc1cc(C(C)(C)C)c(O)c(C(C)(C)C)c1 | inactive
40 | C[N+]1([O-])CCOCC1 | 31.6 µM (active)

molecular target: Voltage-gated inwardly rectifying potassium channel KCNH2 (Homo sapiens) (UniProt Q12809); assay: Human Ether-a-go-go-Related Gene (hERG) channel small molecule antagonists: fluorescence cell-based qHTS assay (AID 1671200); details: hERG-U2OS cells, FluxOR thallium flux fluorescence; series mostly up to 76.8 µM; also: nearly all actives have a fitted effect of over 50% in size
Outline: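 U2OS cells expressing the channel were plated at 1000 cells/well, incubated overnight at 37 C, then loaded with FluxOR II thallium-sensitive dye for 1 h at room temperature in the dark, with a further 10 min at room temperature before stimulation.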

Sequence of Voltage-gated inwardly rectifying potassium channel KCNH2 (Homo sapiens) (Q12809 whole entry, looked up): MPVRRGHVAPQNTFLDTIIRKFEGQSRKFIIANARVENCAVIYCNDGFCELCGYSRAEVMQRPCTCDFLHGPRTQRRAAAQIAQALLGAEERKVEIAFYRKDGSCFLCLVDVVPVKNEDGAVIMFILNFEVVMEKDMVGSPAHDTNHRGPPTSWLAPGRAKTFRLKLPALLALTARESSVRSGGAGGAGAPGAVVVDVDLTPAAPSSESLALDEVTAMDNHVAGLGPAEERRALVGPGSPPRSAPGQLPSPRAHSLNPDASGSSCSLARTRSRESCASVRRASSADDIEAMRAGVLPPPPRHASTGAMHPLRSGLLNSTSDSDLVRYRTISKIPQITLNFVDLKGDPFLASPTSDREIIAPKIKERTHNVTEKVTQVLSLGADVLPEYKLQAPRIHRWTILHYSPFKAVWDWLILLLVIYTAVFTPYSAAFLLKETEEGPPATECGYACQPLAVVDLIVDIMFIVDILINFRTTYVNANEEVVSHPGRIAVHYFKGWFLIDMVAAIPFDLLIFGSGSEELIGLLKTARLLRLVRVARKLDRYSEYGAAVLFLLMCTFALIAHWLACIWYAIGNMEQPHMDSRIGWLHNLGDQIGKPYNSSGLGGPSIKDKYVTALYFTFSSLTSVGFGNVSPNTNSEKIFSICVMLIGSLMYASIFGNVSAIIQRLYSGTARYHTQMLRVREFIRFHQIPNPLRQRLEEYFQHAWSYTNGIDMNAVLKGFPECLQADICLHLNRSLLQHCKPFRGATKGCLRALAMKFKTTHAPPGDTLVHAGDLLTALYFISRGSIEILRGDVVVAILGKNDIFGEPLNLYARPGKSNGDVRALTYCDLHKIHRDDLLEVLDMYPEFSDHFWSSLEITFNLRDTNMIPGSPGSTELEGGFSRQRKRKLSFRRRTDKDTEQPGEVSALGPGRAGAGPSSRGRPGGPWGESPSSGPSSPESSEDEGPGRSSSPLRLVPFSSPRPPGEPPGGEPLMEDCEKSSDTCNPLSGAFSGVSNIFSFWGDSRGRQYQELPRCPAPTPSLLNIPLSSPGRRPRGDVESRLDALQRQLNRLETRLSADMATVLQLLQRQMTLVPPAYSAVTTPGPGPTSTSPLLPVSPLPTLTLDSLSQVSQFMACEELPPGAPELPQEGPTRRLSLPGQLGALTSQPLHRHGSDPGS

Row | Structure (SMILES) | Potency
41 | COc1cc(C(=S)N2CCOCC2)ccc1O | inactive
42 | CCCCC(CC)COC(=O)CC(C(=O)OCC(CC)CCCC)S(=O)(=O)O (centres undefined) | inactive
43 | O=C(OCc1ccccc1)c1ccc(O)cc1 | inactive
44 | CN(C)c1ccc2nc3ccc(=[N+](C)C)cc-3sc2c1 | inactive
45 | CN1C(=O)c2ccc([N+](=O)[O-])cc2C1=O | inactive
46 | CC(C)(C)c1ccccc1 | inactive
47 | CC(C(O)c1ccc(O)cc1)N1CCC(Cc2ccccc2)CC1 (centres undefined) | 6.01 µM (active)
48 | CC[C@]1(O)C[C@@H]2CN(CCc3c([nH]c4ccccc34)[C@@](C(=O)OC)(c3cc4c(cc3OC)N(C)[C@H]3[C@@](O)(C(=O)OC)[C@H](OC(C)=O)[C@]5(CC)C=CCN6CC[C@]43[C@@H]65)C2)C1 | inactive
49 | O=C(O)c1cc(Cl)cc(Cl)c1 | inactive
50 | CCCCN(CCO)CCCC | inactive
51 | O=Cc1ccc(Cl)cc1 | inactive
52 | CC(N)=O | inactive
53 | CCCOC(=O)c1cc(O)c(O)c(O)c1 | inactive
54 | CC(=O)OCC1=C(C(=O)O)N2C(=O)[C@@H](NC(=O)Cc3cccs3)[C@H]2SC1 | inactive
55 | CCCN[C@H]1CCc2nc(N)sc2C1 | inactive
56 | CCN(CC)C(=S)SSC(=S)N(CC)CC | 41 µM (active) and inactive
57 | CC1=C(C=O)C(C)(C)CC=C1 | inactive

Row | Structure (SMILES) | Potency
58 | CCOc1ccc2c(c1)C(C)=CC(C)(C)N2 | inactive
59 | CC(=O)C1=C(C)[C@@H]2C[C@@]3(C1)[C@H](C)CC[C@H]3C2(C)C | 24.5 µM (active)
60 | c1ccc2c(c1)CCCC2C1=NCCN1 (centres undefined) | inactive
61 | c1ccc2c(c1)-c1cccc3c1c-2cc1ccccc13 | inactive
62 | CN(C)c1ccc(C(=C2C=CC(=[N+](C)C)C=C2)c2ccccc2)cc1 | 4.25 µM (active) [middle of 4 runs]
63 | CC(C)(C)NCC(O)c1cc(O)cc(O)c1 (centres undefined) | inactive
64 | Oc1c(Cl)cc(Cl)cc1Sc1cc(Cl)cc(Cl)c1O | inactive
65 | NC12CC3CC(CC(C3)C1)C2 | inactive
66 | CC(C)(C)NC(=O)[C@@H]1CN(Cc2cccnc2)CCN1C[C@@H](O)C[C@@H](Cc1ccccc1)C(=O)N[C@H]1c2ccccc2C[C@H]1O | inactive
67 | Nc1cc(Cl)c(-c2cc(Cl)c(N)cc2Cl)cc1Cl | inactive
68 | CNC1(C)C2CCC(C2)C1(C)C (centres undefined) | inactive
69 | O=c1n(CC2CO2)c(=O)n(CC2CO2)c(=O)n1CC1CO1 (centres undefined) | inactive
70 | CCC(CO)(CO)COCC(CC)(CO)CO | inactive
71 | O=C(Cl)c1cccc(C(=O)Cl)c1 | inactive
72 | CCCCC/C=C/CC1CC(=O)OC1=O (centres undefined) | inactive
73 | CCc1cc(C(C)(C)C)c(O)c(C(C)(C)C)c1 | inactive
74 | C[N+]1([O-])CCOCC1 | inactive
